In the supplement of paper PMC10849652:
Of roughly 7,900 targets only a part is listed; those with a hit were picked by preference. About 0.6% of all pairs of compound and target were hits. A number with no mark means an inactive call.

Assays:
Assay in all cases: log2 fold change, soluble protein after heating vs DMSO (PISA); higher = thermal stabilisation; K562 cells, 10 uM, 30 min; active = over 0.2 and 3.5 SD of the protein, either way, in both replicates (recomputed)
[1] = compound: CC[C@@H]1C(=O)N(C)c2cnc(Nc3ccc(C(=O)NC4CCN(C)CC4)cc3OC)nc2N1C1CCCC1
How it was run: (§1)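 Quantification of soluble protein used TMTpro 16plex LC-MS/MS, with channel sums equalised. Samples were the supernatant after 21,000xg for 90 min of pooled aliquots from K562 cells (2×10^6 cells/mL) treated with 10 μM compound for 30 min, heated for 3 min over 48°C-58°C, and extracted in PBS with 0.5% NP-40 at 4°C. Values, from duplicates, describe thermal stability against control samples on a log2 fold-change scale.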

volasertib = compound: CC[C@@H]1C(=O)N(C)c2cnc(Nc3ccc(C(=O)N[C@H]4CC[C@H](N5CCN(CC6CC6)CC5)CC4)cc3OC)nc2N1C(C)C [volasertib]
How it was run: as §1

[2] = compound: CC[C@H](C)N1C=C(C2=C(C=C(C=C21)C3=CN=C(C=C3)N4CCNCC4)C(=O)NCC5=C(C=C(NC5=O)C)C)C
How it was run: as §1

epoxomicin = compound: CC[C@H](C)[C@@H](C(=O)N[C@@H]([C@@H](C)O)C(=O)N[C@@H](CC(C)C)C(=O)[C@]1(CO1)C)NC(=O)[C@H]([C@@H](C)CC)N(C)C(=O)C [epoxomicin]
How it was run: as §1

[3] = compound: CCn1c(C(=O)N(C2CC2)C2CC2)cc2c3c(ncn3C)c(Nc3cc(C)n(C)n3)nc21
How it was run: as §1

[4] = compound: CCn1cc(-c2ccnc3[nH]c(-c4cccc(CN(C)C)c4)cc23)c(-c2ccc(NC(=O)N(C)C)cc2)n1
How it was run: as §1

[5] = compound: CN(C)CC(=O)Nc1ccc2[nH]c(=O)c3ccccc3c2c1
How it was run: as §1

rosiglitazone = compound: CN(CCOC1=CC=C(C=C1)C[C@H]2C(=O)NC(=O)S2)C3=CC=CC=N3 (racemic) [rosiglitazone]
How it was run: as §1

[6] = compound: CN1C2=C(C3=C1C(=O)N(N=C3)CC4=CC(=CC=C4)N)SC(=C2)S(=O)C
How it was run: as §1

[7] = compound: CN1CCC(CNc2ccc3ncc(-c4cccc(OC(F)(F)F)c4)n3n2)CC1
How it was run: as §1

saracatinib = compound: CN1CCN(CCOc2cc(OC3CCOCC3)c3c(Nc4c(Cl)ccc5c4OCO5)ncnc3c2)CC1 [saracatinib]
How it was run: as §1

sotrastaurin = compound: CN1CCN(c2nc(C3=C(c4c[nH]c5ccccc45)C(=O)NC3=O)c3ccccc3n2)CC1 [sotrastaurin]
How it was run: as §1

alvocidib = compound: CN1CC[C@H](c2c(O)cc(O)c3c(=O)cc(-c4ccccc4Cl)oc23)[C@H](O)C1 [alvocidib]
How it was run: as §1

Tubastatin A = compound: CN1CCc2c(c3ccccc3n2Cc2ccc(C(=O)NO)cc2)C1 [Tubastatin A]
How it was run: as §1

[8] = compound: CNC(=O)C1=CC=CC=C1NC2=NC(=NC=C2Cl)NC3=C(C=C(C=C3)N4CCOCC4)OC
How it was run: as §1

defactinib = compound: CNC(=O)c1ccc(Nc2ncc(C(F)(F)F)c(NCc3nccnc3N(C)S(C)(=O)=O)n2)cc1 [defactinib]
How it was run: as §1

rucaparib = compound: CNCc1ccc(-c2[nH]c3cc(F)cc4c3c2CCNC4=O)cc1 [rucaparib]
How it was run: as §1

[9] = compound: CNc1nc(-c2ccc3c(N)n[nH]c3c2)cc(N2C[C@@H](C(=O)NC3CCCCC3)CC[C@H]2C)n1
How it was run: as §1

encorafenib = compound: COC(=O)N[C@@H](C)CNc1nccc(-c2cn(C(C)C)nc2-c2cc(Cl)cc(NS(C)(=O)=O)c2F)n1 [encorafenib]
How it was run: as §1

[10] = compound: COC(=O)[C@H](CCSC)NC(=O)C1=C(C=C(C=C1)NC[C@H](CS)N)C2=CC=CC=C2
How it was run: as §1

Chain of UniProt P49914 (P49914 whole entry, looked up): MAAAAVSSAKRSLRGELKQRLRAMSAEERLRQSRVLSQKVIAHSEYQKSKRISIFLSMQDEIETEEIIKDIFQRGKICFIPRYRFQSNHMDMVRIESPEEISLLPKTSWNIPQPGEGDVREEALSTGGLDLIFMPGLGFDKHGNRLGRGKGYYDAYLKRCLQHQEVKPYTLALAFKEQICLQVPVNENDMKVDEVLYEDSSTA
Chain of UniProt Q08J23 (Q08J23 whole entry, looked up): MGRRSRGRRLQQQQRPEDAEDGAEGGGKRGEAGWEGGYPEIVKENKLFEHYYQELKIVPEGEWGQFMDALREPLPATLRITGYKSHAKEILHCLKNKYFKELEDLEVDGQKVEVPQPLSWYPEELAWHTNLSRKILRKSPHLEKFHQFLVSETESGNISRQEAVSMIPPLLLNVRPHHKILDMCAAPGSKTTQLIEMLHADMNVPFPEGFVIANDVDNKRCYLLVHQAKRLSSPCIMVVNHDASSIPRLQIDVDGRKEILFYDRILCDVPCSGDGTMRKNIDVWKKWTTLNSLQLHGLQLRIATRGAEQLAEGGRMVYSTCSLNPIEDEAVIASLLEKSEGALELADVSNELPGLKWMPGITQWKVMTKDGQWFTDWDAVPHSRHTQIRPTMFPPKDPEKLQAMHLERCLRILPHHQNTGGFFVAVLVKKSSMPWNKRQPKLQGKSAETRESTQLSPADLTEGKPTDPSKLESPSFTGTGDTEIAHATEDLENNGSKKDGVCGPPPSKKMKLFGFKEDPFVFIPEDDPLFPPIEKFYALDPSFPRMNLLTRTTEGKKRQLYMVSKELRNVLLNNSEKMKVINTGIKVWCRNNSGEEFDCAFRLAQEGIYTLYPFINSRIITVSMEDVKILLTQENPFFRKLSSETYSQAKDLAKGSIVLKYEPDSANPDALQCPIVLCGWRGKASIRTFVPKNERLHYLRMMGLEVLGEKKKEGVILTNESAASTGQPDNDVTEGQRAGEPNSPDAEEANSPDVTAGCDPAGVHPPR
Chain of UniProt Q9HAN9 (Q9HAN9 whole entry, looked up): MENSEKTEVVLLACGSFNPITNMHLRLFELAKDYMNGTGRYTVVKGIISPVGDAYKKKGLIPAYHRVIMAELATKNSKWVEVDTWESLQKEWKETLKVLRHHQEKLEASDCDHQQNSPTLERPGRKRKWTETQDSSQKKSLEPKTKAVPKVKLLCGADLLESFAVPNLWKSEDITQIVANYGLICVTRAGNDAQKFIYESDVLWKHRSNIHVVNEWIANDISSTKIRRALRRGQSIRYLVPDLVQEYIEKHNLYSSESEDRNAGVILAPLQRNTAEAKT
Chain of UniProt Q86WQ0 (Q86WQ0 whole entry, looked up): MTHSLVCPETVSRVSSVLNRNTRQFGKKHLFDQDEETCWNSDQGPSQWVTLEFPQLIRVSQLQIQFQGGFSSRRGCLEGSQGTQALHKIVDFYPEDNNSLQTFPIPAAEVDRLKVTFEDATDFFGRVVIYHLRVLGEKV
Chain of UniProt O60551 (O60551 whole entry, looked up): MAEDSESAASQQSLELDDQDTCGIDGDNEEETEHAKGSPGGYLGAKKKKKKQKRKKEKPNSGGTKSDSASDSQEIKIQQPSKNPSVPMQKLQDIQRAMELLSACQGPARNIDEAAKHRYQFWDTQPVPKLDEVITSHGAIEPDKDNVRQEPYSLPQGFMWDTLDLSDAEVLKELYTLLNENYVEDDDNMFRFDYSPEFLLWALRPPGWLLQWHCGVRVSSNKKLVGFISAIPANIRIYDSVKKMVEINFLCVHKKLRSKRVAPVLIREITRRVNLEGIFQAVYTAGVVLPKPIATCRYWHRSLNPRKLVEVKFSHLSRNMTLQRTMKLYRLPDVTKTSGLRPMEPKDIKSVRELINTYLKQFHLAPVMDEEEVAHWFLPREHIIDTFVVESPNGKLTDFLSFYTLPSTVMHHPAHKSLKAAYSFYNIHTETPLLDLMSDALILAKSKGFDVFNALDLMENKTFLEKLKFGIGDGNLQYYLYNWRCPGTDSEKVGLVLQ
Chain of UniProt Q8NBF2 (Q8NBF2 whole entry, looked up): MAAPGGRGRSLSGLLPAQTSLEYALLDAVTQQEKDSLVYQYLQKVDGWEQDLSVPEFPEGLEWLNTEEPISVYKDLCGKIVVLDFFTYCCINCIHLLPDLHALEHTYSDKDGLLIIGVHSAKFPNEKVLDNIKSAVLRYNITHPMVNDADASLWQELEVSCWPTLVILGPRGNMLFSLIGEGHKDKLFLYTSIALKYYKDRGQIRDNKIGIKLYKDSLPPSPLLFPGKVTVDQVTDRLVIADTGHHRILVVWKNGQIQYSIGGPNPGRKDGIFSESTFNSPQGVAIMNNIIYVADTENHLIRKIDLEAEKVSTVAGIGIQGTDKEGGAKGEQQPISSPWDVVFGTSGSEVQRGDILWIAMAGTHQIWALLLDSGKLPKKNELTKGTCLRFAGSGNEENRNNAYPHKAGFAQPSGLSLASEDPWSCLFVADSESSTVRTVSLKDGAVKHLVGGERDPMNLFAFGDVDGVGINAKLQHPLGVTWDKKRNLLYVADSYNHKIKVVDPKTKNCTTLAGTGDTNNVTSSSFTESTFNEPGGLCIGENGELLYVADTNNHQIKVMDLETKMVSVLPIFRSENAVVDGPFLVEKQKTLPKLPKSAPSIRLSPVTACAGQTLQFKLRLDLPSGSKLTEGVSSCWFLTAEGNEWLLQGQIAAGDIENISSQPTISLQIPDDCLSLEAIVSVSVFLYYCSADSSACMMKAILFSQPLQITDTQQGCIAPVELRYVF
Chain of UniProt Q15003 (Q15003 whole entry, looked up): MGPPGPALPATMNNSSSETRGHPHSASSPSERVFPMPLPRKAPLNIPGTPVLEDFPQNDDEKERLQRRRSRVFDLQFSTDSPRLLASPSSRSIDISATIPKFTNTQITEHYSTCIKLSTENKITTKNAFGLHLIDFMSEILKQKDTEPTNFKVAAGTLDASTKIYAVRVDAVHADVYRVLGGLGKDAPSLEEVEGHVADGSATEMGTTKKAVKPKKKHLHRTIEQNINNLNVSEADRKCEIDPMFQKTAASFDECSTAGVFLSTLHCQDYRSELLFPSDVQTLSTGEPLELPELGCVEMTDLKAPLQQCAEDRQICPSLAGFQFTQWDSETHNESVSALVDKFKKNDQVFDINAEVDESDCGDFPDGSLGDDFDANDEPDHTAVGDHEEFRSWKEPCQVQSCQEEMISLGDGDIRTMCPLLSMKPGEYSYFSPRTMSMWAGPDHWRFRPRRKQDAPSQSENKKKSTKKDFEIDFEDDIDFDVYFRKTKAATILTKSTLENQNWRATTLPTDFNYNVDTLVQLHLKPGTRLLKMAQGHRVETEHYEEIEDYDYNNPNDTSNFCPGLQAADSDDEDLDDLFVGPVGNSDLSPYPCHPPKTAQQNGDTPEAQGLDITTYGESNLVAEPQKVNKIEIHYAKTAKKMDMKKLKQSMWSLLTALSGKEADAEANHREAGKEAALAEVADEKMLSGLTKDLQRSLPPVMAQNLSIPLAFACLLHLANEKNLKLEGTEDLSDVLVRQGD
Chain of UniProt Q9BRP4 (Q9BRP4 whole entry, looked up): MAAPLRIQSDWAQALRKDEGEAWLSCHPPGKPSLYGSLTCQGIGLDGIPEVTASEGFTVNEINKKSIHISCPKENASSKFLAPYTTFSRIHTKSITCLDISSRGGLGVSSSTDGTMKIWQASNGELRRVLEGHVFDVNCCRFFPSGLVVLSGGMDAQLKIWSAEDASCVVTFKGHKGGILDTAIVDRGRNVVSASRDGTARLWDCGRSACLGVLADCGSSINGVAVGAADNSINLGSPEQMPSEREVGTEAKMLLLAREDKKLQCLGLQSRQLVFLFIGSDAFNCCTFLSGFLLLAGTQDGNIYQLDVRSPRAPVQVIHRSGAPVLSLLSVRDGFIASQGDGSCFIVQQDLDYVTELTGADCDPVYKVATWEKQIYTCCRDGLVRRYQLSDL
Chain of UniProt Q9Y2A7 (Q9Y2A7 whole entry, looked up): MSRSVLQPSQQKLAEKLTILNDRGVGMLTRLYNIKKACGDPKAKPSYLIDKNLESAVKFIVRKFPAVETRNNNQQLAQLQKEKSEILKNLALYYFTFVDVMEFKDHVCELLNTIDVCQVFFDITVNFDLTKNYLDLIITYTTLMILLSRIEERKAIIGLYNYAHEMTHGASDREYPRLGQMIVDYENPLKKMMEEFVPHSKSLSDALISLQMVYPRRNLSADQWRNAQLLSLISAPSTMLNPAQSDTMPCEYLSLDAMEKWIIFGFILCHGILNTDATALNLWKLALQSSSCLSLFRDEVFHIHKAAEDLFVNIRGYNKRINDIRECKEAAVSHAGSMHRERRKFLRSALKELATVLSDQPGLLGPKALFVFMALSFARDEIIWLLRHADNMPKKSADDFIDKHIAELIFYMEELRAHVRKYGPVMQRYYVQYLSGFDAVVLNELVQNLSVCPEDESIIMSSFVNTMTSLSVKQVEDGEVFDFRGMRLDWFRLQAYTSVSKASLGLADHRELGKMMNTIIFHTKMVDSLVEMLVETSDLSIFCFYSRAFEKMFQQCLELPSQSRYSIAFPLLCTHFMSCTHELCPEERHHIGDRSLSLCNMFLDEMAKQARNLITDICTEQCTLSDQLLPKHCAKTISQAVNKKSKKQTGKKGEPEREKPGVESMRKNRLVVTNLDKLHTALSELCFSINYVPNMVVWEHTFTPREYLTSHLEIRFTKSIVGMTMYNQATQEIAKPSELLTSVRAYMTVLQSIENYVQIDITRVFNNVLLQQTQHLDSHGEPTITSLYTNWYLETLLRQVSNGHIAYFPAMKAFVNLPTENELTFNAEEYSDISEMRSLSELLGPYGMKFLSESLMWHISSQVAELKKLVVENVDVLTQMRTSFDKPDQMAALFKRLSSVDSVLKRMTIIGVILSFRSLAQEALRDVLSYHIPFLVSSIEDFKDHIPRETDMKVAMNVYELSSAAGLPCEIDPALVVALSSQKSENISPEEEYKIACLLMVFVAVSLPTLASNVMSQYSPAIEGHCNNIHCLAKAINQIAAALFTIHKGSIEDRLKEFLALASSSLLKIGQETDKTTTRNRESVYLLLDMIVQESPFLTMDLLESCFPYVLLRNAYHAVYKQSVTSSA

Target | log2 fold change [1] | log2 fold change (volasertib) | log2 fold change [2] | log2 fold change (epoxomicin) | log2 fold change [3] | log2 fold change [4] | log2 fold change [5] | log2 fold change (rosiglitazone) | log2 fold change [6] | log2 fold change [7] | log2 fold change (saracatinib) | log2 fold change (sotrastaurin) | log2 fold change (alvocidib) | log2 fold change (Tubastatin A) | log2 fold change [8] | log2 fold change (defactinib) | log2 fold change (rucaparib) | log2 fold change [9] | log2 fold change (encorafenib) | log2 fold change [10]
MRPS6 (UniProt P82932) | -0.015 | -0.045 | 0.03 | -0.012 | -0.06 | -0.067 | 0.09 | 0.072 | -0.021 | 0.027 | -0.197 | -0.058 | -0.036 | 0.011 | -0.003 | -0.023 | 0.056 | 0.092 | 0.016 | -0.126
NSUN2 (UniProt Q08J23) | -0.182 | -0.286 | 0.051 | -0.044 | 0.017 | -0.044 | 0.009 | 0.029 | 0.025 | -0.131 | 0.008 | -0.243 | -0.328 (active) | -0.008 | -0.081 | -0.281 (active) | -0.021 | -0.083 | 0.004 | 0.009
NCKAP1 isoform 2 (UniProt Q9Y2A7) | 0.002 | -0.25 (active) | 0.031 | 0.01 | -0.003 | -0.036 | 0.043 | 0.011 | -0.042 | -0.027 | 0.02 | -0.031 | -0.06 | 0.027 | 0.006 | -0.071 | -0.022 | 0.019 | 0 | -0.007
NHLRC2 (UniProt Q8NBF2) | 0.024 | 0.029 | -0.026 | -0.06 | -0.037 | -0.109 | 0.003 | 0.01 | -0.064 | -0.272 (active) | -0.026 | 0.039 | -0.037 | -0.072 | -0.055 | -0.039 | -0.016 | 0.059 | -0.045 | 0.146
NR2C2AP isoform 2 (UniProt Q86WQ0) | -0.108 | -0.061 | -0.018 | 0.023 | -0.055 | 0.018 | 0 | 0.039 | -0.223 | -0.152 | 0.086 | 0.018 | -0.089 | 0.099 | 0.027 | -0.106 | -0.031 | 0.073 | -0.048 | -0.115
NMT2 (UniProt O60551) | 0.013 | -0.177 | 0.039 | 0.01 | -0.001 | -0.098 | -0.013 | -0.056 | 0.002 | -0.208 | -0.031 | 0.007 | -0.021 | 0.008 | 0.146 | -0.016 | -0.04 | -0.027 | 0.02 | 0.023
NDUFB10 (UniProt O96000) | -0.008 | 0.056 | -0.007 | 0.001 | 0 | 0.03 | -0.005 | 0.013 | -0.043 | -0.237 (active) | -0.027 | 0.008 | -0.013 | -0.022 | -0.012 | -0.016 | 0.012 | -0.004 | -0.005 | -0.029
PAAF1 (UniProt Q9BRP4) | 0.006 | -0.034 | -0.021 | -0.275 (active) | 0.005 | -0.051 | -0.009 | 0.039 | -0.07 | -0.039 | 0.056 | 0.016 | -0.075 | -0.008 | -0.006 | -0.034 | 0.012 | -0.008 | -0.004 | 0.004
MRPS27 isoform 2 (UniProt Q92552) | -0.02 | -0.041 | 0.132 | 0.052 | -0.033 | -0.046 | 0.019 | 0.05 | 0.047 | -0.001 | -0.107 | -0.089 | -0.078 | 0.06 | 0.071 | -0.012 | 0.069 | 0.108 | 0.109 | -0.045
NUP98 (UniProt P52948) | -0.12 | -0.276 (active) | 0.084 | -0.012 | -0.027 | -0.018 | 0.039 | 0.068 | 0.033 | -0.038 | -0.019 | -0.072 | -0.063 | 0.041 | 0.018 | -0.12 | 0.063 | -0.037 | 0.039 | -0.053
NMNAT1 (UniProt Q9HAN9) | 0.302 | 0.161 | -0.007 | -0.168 | -0.06 | 0.098 | -0.092 | -0.126 | 0.228 | 0.053 | -0.044 | -0.033 | 0.158 | 0.07 | -0.121 | 0.237 | 0.354 | 0.02 | 0.147 | 0.091
MTHFS (UniProt P49914) | 0.082 | 0.236 (active) | 0.034 | 0.11 | 0.031 | 0.02 | 0.034 | 0.046 | -0.022 | -0.019 | -0.023 | -0.017 | -0.078 | 0.043 | 0.065 | -0.053 | 0.013 | -0.004 | 0.007 | 0.014
NCAPH (UniProt Q15003) | -0.126 | -0.353 (active) | 0.051 | 0.011 | -0.054 | 0.052 | 0.043 | 0.024 | -0.021 | -0.116 | 0.001 | -0.15 | -0.016 | 0.04 | 0.024 | -0.119 | 0.074 | 0.009 | 0.057 | -0.039
